From article PMC7862700, “An all-to-all approach to the identification of sequence-specific readers for epigenetic DNA modifications on cytosine”

Assays:
Experiment in all cases: DAPPL (digital affinity profiling via proximity ligation, sequencing); 10 mM Tris-HCl pH 7.5, 50 mM NaCl, 1 mM DTT, 4% glycerol, room temperature, 30 min; GST-TFs on glutathione beads, 16-mer random dsDNA library, 0.1% formaldehyde crosslink after washing; high values mean tight binding
Settings in all cases: protein: recombinant; tags: N-terminal GST; dsDNA, one strand shown
FEV = biological target: T1, FEV (Homo sapiens, UniProt Q99581 1-238)
T1 sequence: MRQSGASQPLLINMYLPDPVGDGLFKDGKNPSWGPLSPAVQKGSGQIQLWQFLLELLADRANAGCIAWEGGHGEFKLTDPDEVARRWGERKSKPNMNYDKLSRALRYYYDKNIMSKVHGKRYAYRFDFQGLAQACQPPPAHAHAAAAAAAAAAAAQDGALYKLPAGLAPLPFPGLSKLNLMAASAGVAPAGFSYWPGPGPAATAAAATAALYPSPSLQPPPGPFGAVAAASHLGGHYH
Procedure, shortened: (§1)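 Beads coated with glutathione captured GST-fused human transcription factors that had been expressed in yeast, and the factors were then given DNA barcodes and pooled with a tag-only sample. The pools were incubated with 200 nmole of a random double-stranded 16-mer DNA library in Tris/NaCl/DTT/glycerol buffer for 30 min at room temperature, washed, crosslinked with 0.1% formaldehyde and proximity-ligated with BsaI/T4 ligase at 37 °C for 1 h. PCR amplification and Illumina NextSeq500 sequencing came last. Binding signal is each hexamer's read frequency for a factor divided by its frequency for the tag-only sample.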

ETV5 = ETV5 (Homo sapiens, UniProt P41161 1-510)
ETV5, sequence (P41161 whole entry): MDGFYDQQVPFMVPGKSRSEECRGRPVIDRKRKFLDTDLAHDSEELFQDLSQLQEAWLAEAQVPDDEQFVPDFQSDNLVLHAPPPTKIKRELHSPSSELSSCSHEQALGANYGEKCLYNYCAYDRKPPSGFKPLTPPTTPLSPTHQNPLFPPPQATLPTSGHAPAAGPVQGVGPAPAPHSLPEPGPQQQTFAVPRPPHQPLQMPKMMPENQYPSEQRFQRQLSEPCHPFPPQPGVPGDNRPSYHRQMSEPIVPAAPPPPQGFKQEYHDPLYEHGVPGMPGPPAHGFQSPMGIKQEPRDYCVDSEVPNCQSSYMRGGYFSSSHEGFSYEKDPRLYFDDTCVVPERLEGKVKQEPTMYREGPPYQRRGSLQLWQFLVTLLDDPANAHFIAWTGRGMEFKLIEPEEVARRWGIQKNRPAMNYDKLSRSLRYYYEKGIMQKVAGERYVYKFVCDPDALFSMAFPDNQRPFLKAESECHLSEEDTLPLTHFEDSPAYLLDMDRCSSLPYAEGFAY
Procedure, shortened: as §1

SPIC = biological target: T2, SPIC (Homo sapiens, UniProt Q8N5J4 1-248)
T2 sequence: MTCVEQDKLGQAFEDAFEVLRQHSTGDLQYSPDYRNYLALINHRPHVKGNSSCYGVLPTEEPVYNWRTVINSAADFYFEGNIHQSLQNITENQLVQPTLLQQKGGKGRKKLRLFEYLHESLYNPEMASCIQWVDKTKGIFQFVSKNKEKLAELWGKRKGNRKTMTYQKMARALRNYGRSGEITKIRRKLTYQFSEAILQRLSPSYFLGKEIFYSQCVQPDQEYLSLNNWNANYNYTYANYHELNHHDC
Procedure, shortened: as §1

ELF4 = ELF4 (Homo sapiens, UniProt Q99607 1-663)
ELF4, sequence (Q99607 whole entry): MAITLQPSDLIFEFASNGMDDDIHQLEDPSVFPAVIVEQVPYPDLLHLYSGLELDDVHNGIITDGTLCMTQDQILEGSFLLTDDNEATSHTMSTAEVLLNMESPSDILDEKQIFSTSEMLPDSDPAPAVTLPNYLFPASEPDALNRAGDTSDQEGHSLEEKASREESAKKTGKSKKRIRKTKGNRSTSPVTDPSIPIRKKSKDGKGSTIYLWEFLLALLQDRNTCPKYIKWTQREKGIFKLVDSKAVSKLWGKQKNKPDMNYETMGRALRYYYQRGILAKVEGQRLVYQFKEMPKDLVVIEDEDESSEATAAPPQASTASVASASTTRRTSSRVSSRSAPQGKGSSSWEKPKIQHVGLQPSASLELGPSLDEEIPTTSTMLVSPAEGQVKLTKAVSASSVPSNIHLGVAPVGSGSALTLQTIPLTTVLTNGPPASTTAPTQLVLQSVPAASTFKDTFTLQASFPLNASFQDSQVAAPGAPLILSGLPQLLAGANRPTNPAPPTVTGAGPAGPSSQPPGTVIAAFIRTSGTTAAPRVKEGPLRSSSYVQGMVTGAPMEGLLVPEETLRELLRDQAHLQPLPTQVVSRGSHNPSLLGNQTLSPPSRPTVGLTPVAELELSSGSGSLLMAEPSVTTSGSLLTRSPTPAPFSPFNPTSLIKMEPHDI
Procedure, shortened: as §1

ELK4 = biological target: T3, ELK4 (Homo sapiens, UniProt P28324-2 1-405)
T3 sequence: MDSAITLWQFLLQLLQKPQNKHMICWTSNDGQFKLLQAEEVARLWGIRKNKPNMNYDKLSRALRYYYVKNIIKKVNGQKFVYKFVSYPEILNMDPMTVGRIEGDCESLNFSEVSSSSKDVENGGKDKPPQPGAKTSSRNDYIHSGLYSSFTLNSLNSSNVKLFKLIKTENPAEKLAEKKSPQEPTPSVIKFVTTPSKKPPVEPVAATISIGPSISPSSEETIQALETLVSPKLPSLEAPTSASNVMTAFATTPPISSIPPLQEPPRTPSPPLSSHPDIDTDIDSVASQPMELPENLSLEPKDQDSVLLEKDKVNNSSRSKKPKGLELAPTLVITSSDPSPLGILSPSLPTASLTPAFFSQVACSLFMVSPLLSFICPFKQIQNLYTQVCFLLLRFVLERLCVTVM
Procedure, shortened: as §1

ETV2 = biological target: T4, ETV2 (Homo sapiens, UniProt O00321 1-342)
T4 sequence: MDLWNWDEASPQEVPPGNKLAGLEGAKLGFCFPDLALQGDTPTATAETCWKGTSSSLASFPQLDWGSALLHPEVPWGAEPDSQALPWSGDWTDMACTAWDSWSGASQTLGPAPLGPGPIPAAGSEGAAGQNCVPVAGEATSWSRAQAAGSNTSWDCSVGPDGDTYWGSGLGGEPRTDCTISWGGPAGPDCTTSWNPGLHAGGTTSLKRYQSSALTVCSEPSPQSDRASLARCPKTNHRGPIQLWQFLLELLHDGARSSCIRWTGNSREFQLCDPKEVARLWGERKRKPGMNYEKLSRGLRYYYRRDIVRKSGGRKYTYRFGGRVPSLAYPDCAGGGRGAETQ
Procedure, shortened: as §1

ELF3 = biological target: T5, ELF3 (Homo sapiens, UniProt P78545 1-371)
T5 sequence: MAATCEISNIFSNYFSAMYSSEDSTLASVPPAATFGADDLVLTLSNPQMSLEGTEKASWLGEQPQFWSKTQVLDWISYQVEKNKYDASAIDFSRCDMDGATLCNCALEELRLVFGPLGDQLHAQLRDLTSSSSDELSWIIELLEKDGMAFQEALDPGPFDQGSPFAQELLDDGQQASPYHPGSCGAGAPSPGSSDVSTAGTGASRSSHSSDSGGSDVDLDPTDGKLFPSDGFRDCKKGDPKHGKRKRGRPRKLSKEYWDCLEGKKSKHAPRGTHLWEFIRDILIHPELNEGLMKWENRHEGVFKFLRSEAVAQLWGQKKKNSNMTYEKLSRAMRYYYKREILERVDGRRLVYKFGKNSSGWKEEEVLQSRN
Procedure, shortened: as §1

ETV1 = ETV1 (Homo sapiens, UniProt P50549 1-477)
ETV1, sequence (P50549 whole entry): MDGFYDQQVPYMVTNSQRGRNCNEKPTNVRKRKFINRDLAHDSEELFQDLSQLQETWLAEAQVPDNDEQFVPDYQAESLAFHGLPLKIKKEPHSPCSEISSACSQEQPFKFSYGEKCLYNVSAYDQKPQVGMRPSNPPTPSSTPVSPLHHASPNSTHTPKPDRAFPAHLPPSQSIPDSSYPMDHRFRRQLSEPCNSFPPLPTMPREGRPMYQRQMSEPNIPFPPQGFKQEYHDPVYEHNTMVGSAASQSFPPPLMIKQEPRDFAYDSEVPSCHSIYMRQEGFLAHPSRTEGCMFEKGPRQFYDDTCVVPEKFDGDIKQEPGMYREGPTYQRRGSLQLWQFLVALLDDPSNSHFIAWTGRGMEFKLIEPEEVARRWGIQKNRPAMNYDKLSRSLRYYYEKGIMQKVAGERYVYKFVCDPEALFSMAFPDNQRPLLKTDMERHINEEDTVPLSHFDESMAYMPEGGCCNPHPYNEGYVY
Procedure, shortened: as §1

ERF = biological target: T6, ERF (Homo sapiens, UniProt P50548 1-548)
T6 sequence: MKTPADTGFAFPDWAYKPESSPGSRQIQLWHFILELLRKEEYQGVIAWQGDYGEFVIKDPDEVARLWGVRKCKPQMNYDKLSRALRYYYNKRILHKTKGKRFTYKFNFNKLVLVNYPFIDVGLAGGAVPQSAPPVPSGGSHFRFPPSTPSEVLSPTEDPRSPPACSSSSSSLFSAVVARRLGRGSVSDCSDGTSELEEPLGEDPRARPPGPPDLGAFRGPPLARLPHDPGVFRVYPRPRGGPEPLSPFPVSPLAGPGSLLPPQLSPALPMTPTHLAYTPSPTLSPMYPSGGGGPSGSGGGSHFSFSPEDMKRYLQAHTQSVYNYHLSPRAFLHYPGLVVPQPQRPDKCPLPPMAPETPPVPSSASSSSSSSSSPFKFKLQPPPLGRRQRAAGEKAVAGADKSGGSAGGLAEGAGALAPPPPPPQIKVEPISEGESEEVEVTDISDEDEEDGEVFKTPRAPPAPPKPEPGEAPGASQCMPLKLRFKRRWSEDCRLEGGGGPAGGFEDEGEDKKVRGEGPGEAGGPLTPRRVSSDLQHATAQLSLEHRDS
Procedure, shortened: as §1

ETV3L = biological target: T7, ETV3L (Homo sapiens, UniProt Q6ZN32 1-361)
T7 sequence: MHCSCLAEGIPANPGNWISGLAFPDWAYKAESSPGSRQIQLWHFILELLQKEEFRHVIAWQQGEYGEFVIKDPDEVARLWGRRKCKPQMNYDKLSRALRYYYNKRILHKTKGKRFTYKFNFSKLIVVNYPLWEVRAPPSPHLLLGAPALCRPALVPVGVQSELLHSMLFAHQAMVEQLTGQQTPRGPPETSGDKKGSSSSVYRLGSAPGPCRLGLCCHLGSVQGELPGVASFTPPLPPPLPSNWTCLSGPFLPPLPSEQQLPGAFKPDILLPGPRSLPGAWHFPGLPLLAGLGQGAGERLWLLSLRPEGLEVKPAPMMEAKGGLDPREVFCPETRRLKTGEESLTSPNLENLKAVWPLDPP
Procedure, shortened: as §1

ETS2 = biological target: T8, ETS2 (Homo sapiens, UniProt P15036 1-469)
T8 sequence: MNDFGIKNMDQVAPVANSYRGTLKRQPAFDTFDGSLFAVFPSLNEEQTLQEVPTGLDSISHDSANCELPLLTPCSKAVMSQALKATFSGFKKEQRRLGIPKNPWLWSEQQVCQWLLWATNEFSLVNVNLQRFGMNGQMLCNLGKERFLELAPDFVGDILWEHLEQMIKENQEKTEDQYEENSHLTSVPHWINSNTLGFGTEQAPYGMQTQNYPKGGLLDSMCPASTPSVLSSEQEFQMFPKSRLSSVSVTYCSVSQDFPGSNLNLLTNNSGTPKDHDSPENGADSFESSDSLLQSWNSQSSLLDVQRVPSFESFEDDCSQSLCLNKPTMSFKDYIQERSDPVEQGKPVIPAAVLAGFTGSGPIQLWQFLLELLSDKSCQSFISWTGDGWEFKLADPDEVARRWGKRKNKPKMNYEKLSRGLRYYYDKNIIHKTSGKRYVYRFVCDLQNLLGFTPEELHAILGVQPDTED
Procedure, shortened: as §1

SPDEF = biological target: T9, SPDEF (Homo sapiens, UniProt O95238 1-335)
T9 sequence: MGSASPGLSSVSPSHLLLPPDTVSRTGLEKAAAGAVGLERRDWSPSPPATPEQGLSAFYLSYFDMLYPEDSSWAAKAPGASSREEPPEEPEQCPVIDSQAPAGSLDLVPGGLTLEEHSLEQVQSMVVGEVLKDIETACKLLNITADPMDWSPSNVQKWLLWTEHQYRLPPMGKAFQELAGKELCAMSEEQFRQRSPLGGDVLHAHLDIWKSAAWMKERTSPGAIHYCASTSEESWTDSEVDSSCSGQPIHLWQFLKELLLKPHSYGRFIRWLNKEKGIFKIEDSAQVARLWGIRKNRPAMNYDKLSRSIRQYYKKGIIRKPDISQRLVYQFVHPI
Procedure, shortened: as §1

ETV7 = biological target: T10, ETV7 (Homo sapiens, UniProt Q9Y603 1-341)
T10 sequence: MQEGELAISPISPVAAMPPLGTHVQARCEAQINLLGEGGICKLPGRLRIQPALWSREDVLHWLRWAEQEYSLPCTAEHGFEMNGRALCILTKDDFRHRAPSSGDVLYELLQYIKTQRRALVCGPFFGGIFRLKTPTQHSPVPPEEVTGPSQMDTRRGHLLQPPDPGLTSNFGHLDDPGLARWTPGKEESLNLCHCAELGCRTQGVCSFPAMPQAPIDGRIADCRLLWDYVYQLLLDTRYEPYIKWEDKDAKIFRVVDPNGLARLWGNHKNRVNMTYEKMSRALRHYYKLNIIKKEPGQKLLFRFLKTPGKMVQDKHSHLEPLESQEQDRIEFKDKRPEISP
Procedure, shortened: as §1

ELF5 = biological target: T11, ELF5 (Homo sapiens, UniProt Q9UKW6-2 1-255)
T11 sequence: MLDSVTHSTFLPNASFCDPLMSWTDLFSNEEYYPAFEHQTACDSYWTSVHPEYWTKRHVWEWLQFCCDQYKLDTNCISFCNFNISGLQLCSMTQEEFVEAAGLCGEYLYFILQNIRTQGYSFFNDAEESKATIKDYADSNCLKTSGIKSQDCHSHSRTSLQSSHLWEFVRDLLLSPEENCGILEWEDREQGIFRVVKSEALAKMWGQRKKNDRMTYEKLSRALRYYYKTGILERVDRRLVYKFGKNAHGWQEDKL
Procedure, shortened: as §1

ETV3 = biological target: T12, ETV3 (Homo sapiens, UniProt P41162-2 1-143)
T12 sequence: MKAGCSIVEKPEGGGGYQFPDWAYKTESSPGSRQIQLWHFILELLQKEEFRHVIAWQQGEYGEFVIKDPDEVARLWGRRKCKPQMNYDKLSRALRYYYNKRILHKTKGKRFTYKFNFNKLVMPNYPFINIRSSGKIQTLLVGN
Procedure, shortened: as §1

ETV6 = ETV6 (Homo sapiens, UniProt P41212 1-452)
ETV6, sequence (P41212 whole entry): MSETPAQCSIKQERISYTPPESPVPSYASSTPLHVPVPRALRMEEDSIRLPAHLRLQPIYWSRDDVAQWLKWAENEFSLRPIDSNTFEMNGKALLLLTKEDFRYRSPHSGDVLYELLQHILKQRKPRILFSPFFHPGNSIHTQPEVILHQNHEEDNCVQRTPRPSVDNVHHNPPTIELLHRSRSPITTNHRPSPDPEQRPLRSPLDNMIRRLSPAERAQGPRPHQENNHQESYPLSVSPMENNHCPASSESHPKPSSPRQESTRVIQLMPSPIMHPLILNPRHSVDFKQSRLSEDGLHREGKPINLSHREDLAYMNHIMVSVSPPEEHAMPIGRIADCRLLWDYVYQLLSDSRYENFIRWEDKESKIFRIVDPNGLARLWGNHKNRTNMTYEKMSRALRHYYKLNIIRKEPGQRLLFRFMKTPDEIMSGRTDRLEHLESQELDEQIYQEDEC
Procedure, shortened: as §1

CRX = CRX (Homo sapiens, UniProt O43186 1-299)
CRX, sequence (O43186 whole entry): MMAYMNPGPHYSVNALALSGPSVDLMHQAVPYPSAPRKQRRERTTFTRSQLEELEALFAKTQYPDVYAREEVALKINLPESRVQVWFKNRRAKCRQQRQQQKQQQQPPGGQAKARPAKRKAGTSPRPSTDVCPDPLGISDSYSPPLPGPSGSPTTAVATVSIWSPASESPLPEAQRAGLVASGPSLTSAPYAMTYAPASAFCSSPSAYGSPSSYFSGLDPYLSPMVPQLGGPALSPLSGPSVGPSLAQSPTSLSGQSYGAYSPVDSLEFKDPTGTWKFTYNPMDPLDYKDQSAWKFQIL
Procedure, shortened: as §1

Sequence | binding signal (FEV) | binding signal (ETV5) | binding signal (SPIC) | binding signal (ELF4) | binding signal (ELK4) | binding signal (ETV2) | binding signal (ELF3) | binding signal (ETV1) | binding signal (ERF) | binding signal (ETV3L) | binding signal (ETS2) | binding signal (SPDEF) | binding signal (ETV7) | binding signal (ELF5) | binding signal (ETV3) | binding signal (ETV6) | binding signal (CRX)
GCTGTT | 1.16 fold enrichment (6-mer frequency, TF over GST control) | 1.07 fold enrichment (6-mer frequency, TF over GST control) | 1.25 fold enrichment (6-mer frequency, TF over GST control) | 1.18 fold enrichment (6-mer frequency, TF over GST control) | 1.24 fold enrichment (6-mer frequency, TF over GST control) | 1.1 fold enrichment (6-mer frequency, TF over GST control) | 1.17 fold enrichment (6-mer frequency, TF over GST control) | 1.21 fold enrichment (6-mer frequency, TF over GST control) | 1.08 fold enrichment (6-mer frequency, TF over GST control) | 1.1 fold enrichment (6-mer frequency, TF over GST control) | 1.09 fold enrichment (6-mer frequency, TF over GST control) | 1.08 fold enrichment (6-mer frequency, TF over GST control) | 1.21 fold enrichment (6-mer frequency, TF over GST control) | 1.04 fold enrichment (6-mer frequency, TF over GST control) | 1.15 fold enrichment (6-mer frequency, TF over GST control) | 1.03 fold enrichment (6-mer frequency, TF over GST control) | –
ACCTTG | 1.12 fold enrichment (6-mer frequency, TF over GST control) | 1.2 fold enrichment (6-mer frequency, TF over GST control) | 1.17 fold enrichment (6-mer frequency, TF over GST control) | 1.22 fold enrichment (6-mer frequency, TF over GST control) | 1.21 fold enrichment (6-mer frequency, TF over GST control) | 1.4 fold enrichment (6-mer frequency, TF over GST control) | 1.29 fold enrichment (6-mer frequency, TF over GST control) | 1.21 fold enrichment (6-mer frequency, TF over GST control) | 1.31 fold enrichment (6-mer frequency, TF over GST control) | 1.23 fold enrichment (6-mer frequency, TF over GST control) | 1.27 fold enrichment (6-mer frequency, TF over GST control) | 1.27 fold enrichment (6-mer frequency, TF over GST control) | 1.22 fold enrichment (6-mer frequency, TF over GST control) | 1.11 fold enrichment (6-mer frequency, TF over GST control) | 1.25 fold enrichment (6-mer frequency, TF over GST control) | 1.17 fold enrichment (6-mer frequency, TF over GST control) | 1.03 fold enrichment (6-mer frequency, TF over GST control)
